Measured values published in PubChem BioAssay AID1159580 (chemical genetic matrix, 2015).
“And” between values parts separate entries of the source, which are not always exact repeats. Identical values can stand only once. About 2,000 (36%) of roughly 5,500 compounds were called active. Another 18% or so got no clear call; they are omitted. Rule as the data show it: active = normalized growth mostly below about 0.91 (no sharp cut-off); inconclusive = no clear call, values can overlap the other calls; inactive = mostly above about 0.92. The list shows a part of the results.

Assay: chemical genetic growth profiling, strain panel (AID 1159580);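 also: tested at 20 µM; growth read once vehicle control cultures reached saturation at 30 °C; 1 = growth at the plate median or of vehicle wells; lower values mean less growth of the strain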
Details: S. cerevisiae deletion strains, growth OD

Measured: normalized growth

CC[C@@]1(O)C[C@H](O[C@H]2C[C@H](N(C)C)[C@H](O)[C@H](C)O2)c2c(cc3c(c2O)C(=O)c2c(O)cccc2C3=O)[C@H]1C(=O)OC
inactive: locus YBR021W, strain FUR4, stronger effect = lower value 1.06 | locus YBR171W, strain sec66, stronger effect = lower value 0.994 | locus YBR229C, strain ROT2, stronger effect = lower value 0.942 | locus YBR279W, strain paf1, stronger effect = lower value 0.94 | locus YCL069W, strain vba3, stronger effect = lower value 0.972 | locus YCR088W, strain abp1, stronger effect = lower value 0.946 | locus YDL005C, strain med2, stronger effect = lower value 0.967 | locus YDL040C, strain nat1, stronger effect = lower value 0.955 | locus YDR001C, strain nth1, stronger effect = lower value 0.944 | locus YDR069C, strain doa4, stronger effect = lower value 0.908 | locus YDR150W, strain NUM1, stronger effect = lower value 0.945 | locus YDR297W, strain sur2, stronger effect = lower value 0.928 | locus YDR334W, strain swr1, stronger effect = lower value 0.959 | locus YEL003W, strain gim4, stronger effect = lower value 0.924 | locus YEL037C, strain rad23, stronger effect = lower value 0.944 | locus YEL061C, strain CIN8 (second series), stronger effect = lower value 0.949 | locus YER016W, strain bim1, stronger effect = lower value 0.925 | locus YER110C, stronger effect = lower value 0.921 | locus YER111C, strain swi4, stronger effect = lower value 0.989 | locus YER155C, strain BEM2 (second series), stronger effect = lower value 0.931 | locus YER155C, strain BEM2, stronger effect = lower value 0.944 | locus YGL078C, strain dbp3, stronger effect = lower value 0.928 | locus YGL167C, strain pmr1, stronger effect = lower value 0.963 | locus YGL173C, strain kem1, stronger effect = lower value 0.913 | locus YGL227W, strain vid30, stronger effect = lower value 0.959 | locus YGR078C, strain PAC10, stronger effect = lower value 0.905 | locus YGR252W, strain gcn5, stronger effect = lower value 1.06 | locus YHR013C, strain ard1, stronger effect = lower value 1.01 | locus YHR079C, strain IRE1, stronger effect = lower value 0.981 | locus YHR142W, strain chs7, stronger effect = lower value 0.882 | locus YJL129C, strain trk1, stronger effect = lower value 1.08 | locus YJL154C, strain vps35, stronger effect = lower value 0.95 | locus YJL187C, strain SWE1 (second series), stronger effect = lower value 0.871 | locus YJR066W, strain TOR1, stronger effect = lower value 0.879 | locus YKL009W, strain mrt4, stronger effect = lower value 0.897
0.899 (active) and 0.963 (inactive): locus YHR030C, strain SLT2, stronger effect = lower value
0.776 (active) and 0.954 (inactive): locus YJL095W, strain BCK1, stronger effect = lower value
active: locus YAL021C, strain ccr4, stronger effect = lower value 0.653 | locus YAL026C, strain drs2, stronger effect = lower value 0.883 | locus YAL030W, strain snc1, stronger effect = lower value 0.907 | locus YBL061C, strain skt5, stronger effect = lower value 0.891 | locus YBR009C, strain hhf1, stronger effect = lower value 0.783 | locus YBR023C, strain chs3, stronger effect = lower value 0.899 | locus YBR231C, strain swc5, stronger effect = lower value 0.823 | locus YCL011C, strain gbp2, stronger effect = lower value 0.867 | locus YCL016C, strain dcc1, stronger effect = lower value 0.704 | locus YCL029C, strain bik1, stronger effect = lower value 0.854 | locus YDL035C, strain GPR1, stronger effect = lower value 0.797 | locus YDL074C, strain BRE1, stronger effect = lower value 0.765 | locus YDL101C, strain DUN1, stronger effect = lower value 0.786 | locus YDL185W, strain tfp1, stronger effect = lower value 0.853 | locus YDL192W, strain arf1, stronger effect = lower value 0.666 | locus YDR101C, strain arx1, stronger effect = lower value 0.8 | locus YDR137W, strain rgp1, stronger effect = lower value 0.631 | locus YDR159W, strain sac3, stronger effect = lower value 0.73 | locus YDR162C, strain NBP2, stronger effect = lower value 0.595 | locus YDR195W, strain ref2 1.73 [resistant] | locus YDR318W, strain mcm21, stronger effect = lower value 0.866 | locus YDR335W, strain msn5, stronger effect = lower value 0.908 | locus YDR388W, stronger effect = lower value 0.847 | locus YDR392W, strain spt3, stronger effect = lower value 0.676 | locus YDR502C, strain sam2, stronger effect = lower value 0.812 | locus YEL061C, strain CIN8, stronger effect = lower value 0.879 | locus YER015W, strain faa2, stronger effect = lower value 0.869 | locus YER167W, strain BCK2, stronger effect = lower value 0.884 | locus YFR010W, strain ubp6, stronger effect = lower value 0.887 | locus YGL086W, strain mad1, stronger effect = lower value 0.816 | locus YGL240W, strain doc1, stronger effect = lower value 0.788 | locus YGL248W, strain PDE1, stronger effect = lower value 0.88 | locus YGL253W, strain hxk2, stronger effect = lower value 0.792 | locus YGR135W, strain pre9, stronger effect = lower value 0.875 | locus YHR027C, strain rpn1, stronger effect = lower value 0.785 | locus YHR079C, strain IRE1 (second series), stronger effect = lower value 0.89 | locus YHR094C, strain hxt1, stronger effect = lower value 0.92 | locus YHR129C, strain ARP1, stronger effect = lower value 0.886 | locus YHR200W, strain rpn10, stronger effect = lower value 0.788 | locus YIL066C, strain RNR3, stronger effect = lower value 0.79 | locus YIL073C, strain SPO22, stronger effect = lower value 0.538 | locus YIL125W, strain kgd1, stronger effect = lower value 0.918 | locus YIR030C, strain dcg1, stronger effect = lower value 0.871 | locus YJL092W, strain hpr5, stronger effect = lower value 0.804 | locus YJL095W, strain BCK1 (second series), stronger effect = lower value 0.886 | locus YJL115W, strain asf1, stronger effect = lower value 0.507 | locus YJL134W, strain LCB3, stronger effect = lower value 0.924 | locus YJL164C, strain tpk1, stronger effect = lower value 0.867 | locus YJL166W, strain qcr8, stronger effect = lower value 0.85 | locus YJL168C, strain set2, stronger effect = lower value 0.863 | locus YJR043C, strain POL32, stronger effect = lower value 0.722
